Screens deposited in PubChem by Buhrlage Lab, Dana-Farber Cancer Institute and Novartis Institutes for BioMedical Research (Cambridge, Mass).
Shown are actives, neighbours in structure and some others; about 12% of the full set was active somewhere.
USP28 inh: human USP28 deubiquitinase inhibition; Q96RU2; purified USP28, Ub-rhodamine cleavage fluorescence, 30 min; inhibition, % at 25 µM; 47,000 compounds, 3% hits; AID 1645857
USP17 block: inhibitors of human USP17 deubiquitinase; A8MUK1; purified USP17, Ub-rhodamine cleavage fluorescence, 3 h; 47,000 compounds, 6.5% hits; inhibition, % at 50 µM; AID 1645855
USP30 inh: blocks human USP30 ubiquitin-rhodamine cleavage | Q70CQ3 | purified USP30, Ub-rhodamine cleavage fluorescence | inhibition, % at 25 µM | 47,000 compounds, 5.3% hits
OTUD3 inh: human OTUD3 deubiquitinase inhibition. Q5T2D3. purified OTUD3, Ub-rhodamine fluorescence, 2 h. inhibition, % at 25 µM. 47,000 compounds, 0.7% hits. AID 1645858
Target sequence (Q5T2D3 whole entry, looked up): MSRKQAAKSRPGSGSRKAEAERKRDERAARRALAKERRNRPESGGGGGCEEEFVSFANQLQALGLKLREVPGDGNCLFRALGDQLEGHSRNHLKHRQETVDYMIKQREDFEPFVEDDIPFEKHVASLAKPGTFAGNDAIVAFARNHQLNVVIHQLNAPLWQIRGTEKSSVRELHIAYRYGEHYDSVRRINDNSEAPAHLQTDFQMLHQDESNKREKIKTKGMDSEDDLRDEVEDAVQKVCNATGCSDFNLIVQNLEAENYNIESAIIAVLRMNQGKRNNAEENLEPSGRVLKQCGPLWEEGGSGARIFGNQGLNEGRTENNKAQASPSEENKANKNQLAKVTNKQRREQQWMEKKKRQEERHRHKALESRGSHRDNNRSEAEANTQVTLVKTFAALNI
The depositor's hits bear a star. Rule as the data show it: active = inhibition above about 30%; inactive = the rest.

What do the screens show for `CC(C)C(Nc1ccc(C(F)(F)F)cc1Cl)C(=O)Nc1nc2ccccc2[nH]1` (stereo unspecified)?
USP28 inh: 24; USP17 block: 40*; USP30 inh: 37*; OTUD3 inh: 12

Results for COCCNC(=O)c1cccc(OC2CCN(Cc3cccc4nonc34)CC2)c1 ?
USP28 inh: 6; USP17 block: -1; USP30 inh: -5; OTUD3 inh: 2

How did COc1ccc2c(c1)C(=O)C/C(=C\c1ccc(Cl)cc1)C2 do in these assays?
USP28 inh: 16; USP17 block: 20; USP30 inh: 20; OTUD3 inh: 18

Results for CC(OC(=O)c1ccc2c(c1)OCCO2)C(=O)NCC1CCCCC1 (stereo unspecified) ?
USP28 inh: 22; USP17 block: 29; USP30 inh: 53*; OTUD3 inh: 9

Results for COc1ccc(N2CCCS2(=O)=O)cc1NC(=O)c1ccccc1OC ?
USP28 inh: 35*; USP17 block: 11; USP30 inh: 0; OTUD3 inh: -2

What do the screens show for `CC(C)CN1CC2(CCN(C(=O)c3cccnc3)CC2)C2(CCNC2=O)C1` (stereo unspecified)?
USP28 inh: -6; USP17 block: -5; USP30 inh: -17; OTUD3 inh: -2

Results for Cc1ccc(C(=O)C2CC(=O)Nc3c2c(C)nn3-c2ccc(F)cc2F)s1 (stereo unspecified) ?
USP28 inh: 0; USP30 inh: 1; OTUD3 inh: -1

Results for O=C(CCCn1c(=O)c2ccccc2n(CC(=O)Nc2ccc(Br)cc2F)c1=O)NCc1ccccc1Cl ?
USP28 inh: 15; USP17 block: 41*; USP30 inh: -15; OTUD3 inh: 11

How did Cc1ccc(NC(=O)C2Nc3ccccc3S(=O)(=O)N2)cc1C (stereo unspecified) do in these assays?
USP17 block: 66*; OTUD3 inh: 2

What do the screens show for `Cc1nc2cc(-c3noc(-c4nn(C)c5ccccc45)n3)ccc2o1`?
USP28 inh: 1; USP17 block: 19; USP30 inh: 42*; OTUD3 inh: -7

Results for O=C(Cn1c(=O)n(-c2ccc(CC(=O)NC3CCCC3)cc2)c(=O)c2ccccc21)Nc1ccccc1[N+](=O)[O-] ?
USP28 inh: 14; USP17 block: 21; USP30 inh: 16; OTUD3 inh: 29

What do the screens show for `O=C(/C=C/c1nc2ccccc2o1)OCc1cc(F)cc2c1OC(c1ccccc1)OC2` (stereo unspecified)?
USP28 inh: -16; USP17 block: -33; USP30 inh: -126; OTUD3 inh: -13

What do the screens show for `O=c1cc(CN2CCc3ccccc3C2)nc2nc(NCc3ccc(Cl)cc3)[nH]n12`?
USP28 inh: 30*; USP17 block: 28; USP30 inh: 49*; OTUD3 inh: 18

What do the screens show for `COc1ccc(Sc2nc3ccccc3n3cnnc23)cc1`?
USP28 inh: 2; USP17 block: 13; USP30 inh: 15; OTUD3 inh: 11

Results for CC1CCN(S(=O)(=O)N2CCCC(C(=O)NCc3ccccc3)C2)CC1 (stereo unspecified) ?
USP28 inh: 14; USP17 block: 27; USP30 inh: 36*; OTUD3 inh: 9

Results for CC(=O)Nc1ccc(NC(=O)Nc2ccc(F)cc2)cc1 ?
USP28 inh: 19; USP17 block: 34*; USP30 inh: 30*; OTUD3 inh: 7

Results for Cc1cc(C)cc(NC(=O)Cc2nnc3ccc(-c4nc(C)no4)cn23)c1 ?
USP28 inh: -4; USP17 block: 0; USP30 inh: -22; OTUD3 inh: 0

Results for CCc1ccc(S(=O)(=O)Oc2ccc(OCc3ccccc3)cc2)cc1 ?
USP28 inh: 12; USP17 block: 19; USP30 inh: 18; OTUD3 inh: 18

How did O=C(CC(c1cccc(F)c1)n1cccc1)Nc1ccc(F)c(Cl)c1 (stereo unspecified) do in these assays?
USP28 inh: 26; USP17 block: 46*; USP30 inh: 36*; OTUD3 inh: 27

Results for O=C(O)CCCCc1cc(O)cc(O)c1 ?
USP28 inh: -20; USP17 block: -44; USP30 inh: -78; OTUD3 inh: -12

What do the screens show for `CCCCCCCCCc1cc(OC(=O)c2c(CCCCCCCCC)cc(O)cc2O[C@@H]2O[C@H](CO)[C@@H](O)[C@H](O)[C@H]2O)cc(O)c1C(=O)O`?
USP28 inh: 101*; USP17 block: 100*; USP30 inh: 104*; OTUD3 inh: 101*

How did COc1ccc(Cl)cc1NC(=O)C1C2C(=O)N(c3ccc4c(c3)OCO4)C(=O)C2C2c3ccccc3C=CN12 (stereo unspecified) do in these assays?
USP28 inh: -11; USP17 block: -56; USP30 inh: inactive; OTUD3 inh: -57

What do the screens show for `COc1ccccc1OCC(=O)N1CCC(c2nc3ccccc3cc2C(N)=O)CC1`?
USP28 inh: 15; USP17 block: 8; USP30 inh: 34*; OTUD3 inh: 9

What do the screens show for `Cc1ccc(C(C)C(=O)N2CCC(c3nn(CCN)c4ncccc34)C2)cc1` (stereo unspecified)?
USP28 inh: -5; USP17 block: 2; USP30 inh: 6; OTUD3 inh: -15

Results for COc1ccc(C(C(=O)NC2CCCCC2)N(C(=O)Cn2nnc3ccccc32)c2ccc(S(=O)(=O)N3CCC(C)CC3)cc2)cc1O (stereo unspecified) ?
USP28 inh: 6; USP17 block: 5; USP30 inh: 33*; OTUD3 inh: -5

How did COc1cccc(C(=O)N2c3ccccc3C(C)(c3ccccc3)CC2(C)C)c1 (stereo unspecified) do in these assays?
USP28 inh: 7; USP17 block: 1; USP30 inh: 1; OTUD3 inh: 3

Results for O=C(COC(=O)c1ccc(NS(=O)(=O)c2ccc3c(c2)OCCO3)cc1)NCc1ccc(Cl)cc1 ?
USP28 inh: 75*; USP17 block: 18; USP30 inh: 50*; OTUD3 inh: -18

What do the screens show for `Nc1cc2nc3ccccc3oc-2cc1=O`?
USP28 inh: 6; USP17 block: 45*; USP30 inh: -60; OTUD3 inh: -2

What do the screens show for `O=C(COC(=O)c1cc2c(s1)CCC2)c1ccc2[nH]c(=O)[nH]c2c1`?
USP28 inh: 66*; USP17 block: 56*; USP30 inh: 2; OTUD3 inh: 36*

What do the screens show for `Cc1ccc2c(=O)c(C(=O)Nc3ccccc3)cn(CC(=O)NC3CCCCC3)c2n1`?
USP28 inh: 5; USP17 block: 56*; USP30 inh: 9; OTUD3 inh: 8

How did CCc1ccc(C(=O)COc2ncnc3sc(C)c(C)c23)cc1 do in these assays?
USP28 inh: -10; USP17 block: 15; USP30 inh: -97; OTUD3 inh: -24

How did CC(C)OCCCNc1nnc(-c2nc(C3CC3)no2)c2ccccc12 do in these assays?
USP28 inh: 3; USP17 block: 0; USP30 inh: 16; OTUD3 inh: 0

How did COc1ccc(/C=C/c2nc(-c3ccc4oc(C)nc4c3)no2)cc1 do in these assays?
USP28 inh: 13; USP30 inh: 6; OTUD3 inh: 11

How did O=C(NCCc1ccccc1)c1ccccc1-c1ccccc1C(=O)NCCc1ccccc1 do in these assays?
USP28 inh: 13; USP17 block: 11; USP30 inh: 32*; OTUD3 inh: 25
